33 sequences from paper PMC12820563, “FoxP3 forms a head-to-head dimer in vivo and stabilizes its multimerization on adjacent microsatellites” can be followed below.

The full ranking holds about 16,000 sequences; the median of “rpm ratio (pull-down/input)” is about 0.94, and the highest 2% start at about 1.7. What follows is part of a selection rich in the highest values, with near analogues and random picks from the rest.

The test concerns the target T1, MBP-FoxP1dN (Mus musculus, UniProt P58462 326-579).
T1 sequence: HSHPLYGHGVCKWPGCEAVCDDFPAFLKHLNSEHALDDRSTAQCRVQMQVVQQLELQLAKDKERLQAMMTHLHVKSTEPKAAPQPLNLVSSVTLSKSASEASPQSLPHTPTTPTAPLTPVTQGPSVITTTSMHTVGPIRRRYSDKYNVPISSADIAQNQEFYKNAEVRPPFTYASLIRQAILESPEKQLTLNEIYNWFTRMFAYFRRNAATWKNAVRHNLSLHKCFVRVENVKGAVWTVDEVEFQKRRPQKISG
Kind of test: PD-seq (MBP pull-down with sequencing); 20 mM Tris-HCl pH 7.5, 100 mM NaCl, 1.5 mM MgCl2, 0.4 uM protein, 0.1 uM dsDNA library, 30 min, room temperature, amylose pull-down; high values mean tight binding. As to conditions: protein: recombinant; tags: His6-MBP; chain copies: 2; dsDNA, one strand shown. In a few lines: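 His6-MBP-tagged mouse FoxP3 or FoxP1 fragment lacking the N-terminus, expressed in E. coli, was mixed at 0.4 µM with 0.1 µM Klenow-filled double-stranded degenerate DNA library. Incubation was 30 min at room temperature in Tris pH 7.5 buffer with NaCl and MgCl2. Complexes were caught on amylose resin and washed three times; DNA was released with proteinase K, PCR-barcoded and Illumina-sequenced. Binding is reads-per-million enrichment, pull-down over input, with replicates pooled.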
For the sequence “GATGATTGTTCTCCCAGCTGATGAATTTTCAACATCGAGTAAACAAATTTTCCTAATCTTTCTGTTCAAGCGCCATCTAC”, the binding signal is 1.14 RPM ratio (pull-down/input).
On to “GATGATTGTTCTCCCAGCTGATGAATTACAATTATCGAGTAAACAAATTTTCCTAATCTTTCTGTTCAAGCGCCATCTAC”, for which the binding signal was 1.51 RPM ratio (pull-down/input).
In the case of “GATGATTGTTCTCCCAGCTGATGAATTTCACTAGTCGAGTAAACAAATTTTCCTAATCTTTCTGTTCAAGCGCCATCTAC” it was 0.76 RPM ratio (pull-down/input); in that of “GATGATTGTTCTCCCAGCTGATGAATTATATATTTCGAGTAAACAAATTTTCCTAATCTTTCTGTTCAAGCGCCATCTAC”, 1.06 RPM ratio (pull-down/input).
The same measure for “GATGATTGTTCTCCCAGCTGATGAATTACAATTGTCGAGTAAACAAATTTTCCTAATCTTTCTGTTCAAGCGCCATCTAC”: 1.4 RPM ratio (pull-down/input); for “GATGATTGTTCTCCCAGCTGATGAATTTATTTCCTCGAGTAAACAAATTTTCCTAATCTTTCTGTTCAAGCGCCATCTAC”: 1.3 RPM ratio (pull-down/input); for “GATGATTGTTCTCCCAGCTGATGAATTCTGAATATCGAGTAAACAAATTTTCCTAATCTTTCTGTTCAAGCGCCATCTAC”: 0.974 RPM ratio (pull-down/input).
In the case of “GATGATTGTTCTCCCAGCTGATGAATTATGTTAATCGAGTAAACAAATTTTCCTAATCTTTCTGTTCAAGCGCCATCTAC”, the binding signal was 1.21 RPM ratio (pull-down/input).
The same measure for “GATGATTGTTCTCCCAGCTGATGAATTGCAAAAATCGAGTAAACAAATTTTCCTAATCTTTCTGTTCAAGCGCCATCTAC”: 1.55 RPM ratio (pull-down/input); for “GATGATTGTTCTCCCAGCTGATGAATTGTTTTCATCGAGTAAACAAATTTTCCTAATCTTTCTGTTCAAGCGCCATCTAC”: 1.96 RPM ratio (pull-down/input).
The same measure for “GATGATTGTTCTCCCAGCTGATGAATTGAATGGCTCGAGTAAACAAATTTTCCTAATCTTTCTGTTCAAGCGCCATCTAC”: 0.823 RPM ratio (pull-down/input); for “GATGATTGTTCTCCCAGCTGATGAATTTGTATTGTCGAGTAAACAAATTTTCCTAATCTTTCTGTTCAAGCGCCATCTAC”: 2.88 RPM ratio (pull-down/input); for “GATGATTGTTCTCCCAGCTGATGAATTGGTATTTTCGAGTAAACAAATTTTCCTAATCTTTCTGTTCAAGCGCCATCTAC”: 2.46 RPM ratio (pull-down/input).
On to “GATGATTGTTCTCCCAGCTGATGAATTTCAGGTATCGAGTAAACAAATTTTCCTAATCTTTCTGTTCAAGCGCCATCTAC”, for which the binding signal is 0.919 RPM ratio (pull-down/input).
Turning to “GATGATTGTTCTCCCAGCTGATGAATTTTAGGGATCGAGTAAACAAATTTTCCTAATCTTTCTGTTCAAGCGCCATCTAC”, the binding signal was 0.823 RPM ratio (pull-down/input).
In the case of “GATGATTGTTCTCCCAGCTGATGAATTTCCTGCGTCGAGTAAACAAATTTTCCTAATCTTTCTGTTCAAGCGCCATCTAC” it was 0.938 RPM ratio (pull-down/input).
The same measure for “GATGATTGTTCTCCCAGCTGATGAATTATTCTAATCGAGTAAACAAATTTTCCTAATCTTTCTGTTCAAGCGCCATCTAC”: 1.2 RPM ratio (pull-down/input).
The same measure for “GATGATTGTTCTCCCAGCTGATGAATTATATCTGTCGAGTAAACAAATTTTCCTAATCTTTCTGTTCAAGCGCCATCTAC”: 1.08 RPM ratio (pull-down/input).
On to “GATGATTGTTCTCCCAGCTGATGAATTAATAATATCGAGTAAACAAATTTTCCTAATCTTTCTGTTCAAGCGCCATCTAC”, for which the binding signal was 1.51 RPM ratio (pull-down/input).
The same measure for “GATGATTGTTCTCCCAGCTGATGAATTGATGATCTCGAGTAAACAAATTTTCCTAATCTTTCTGTTCAAGCGCCATCTAC”: 0.99 RPM ratio (pull-down/input); for “GATGATTGTTCTCCCAGCTGATGAATTGATGACTTCGAGTAAACAAATTTTCCTAATCTTTCTGTTCAAGCGCCATCTAC”: 0.994 RPM ratio (pull-down/input); for “GATGATTGTTCTCCCAGCTGATGAATTGAAAATCTCGAGTAAACAAATTTTCCTAATCTTTCTGTTCAAGCGCCATCTAC”: 0.791 RPM ratio (pull-down/input).
Take “GATGATTGTTCTCCCAGCTGATGAATTGACTTCTTCGAGTAAACAAATTTTCCTAATCTTTCTGTTCAAGCGCCATCTAC”: the binding signal is 0.996 RPM ratio (pull-down/input).
In the case of “GATGATTGTTCTCCCAGCTGATGAATTGTTTGGGTCGAGTAAACAAATTTTCCTAATCTTTCTGTTCAAGCGCCATCTAC” it was 1.79 RPM ratio (pull-down/input); in that of “GATGATTGTTCTCCCAGCTGATGAATTGTTGACATCGAGTAAACAAATTTTCCTAATCTTTCTGTTCAAGCGCCATCTAC”, 2.54 RPM ratio (pull-down/input); in that of “GATGATTGTTCTCCCAGCTGATGAATTGGTGTCGTCGAGTAAACAAATTTTCCTAATCTTTCTGTTCAAGCGCCATCTAC”, 1.04 RPM ratio (pull-down/input).
On to “GATGATTGTTCTCCCAGCTGATGAATTCGTATTTTCGAGTAAACAAATTTTCCTAATCTTTCTGTTCAAGCGCCATCTAC”, for which the binding signal was 1.67 RPM ratio (pull-down/input).
With “GATGATTGTTCTCCCAGCTGATGAATTATGCCACTCGAGTAAACAAATTTTCCTAATCTTTCTGTTCAAGCGCCATCTAC”, the binding signal is 1.06 RPM ratio (pull-down/input).
Regarding “GATGATTGTTCTCCCAGCTGATGAATTAAGTGTATCGAGTAAACAAATTTTCCTAATCTTTCTGTTCAAGCGCCATCTAC”, the binding signal is 1.28 RPM ratio (pull-down/input).
As for “GATGATTGTTCTCCCAGCTGATGAATTATATTAATCGAGTAAACAAATTTTCCTAATCTTTCTGTTCAAGCGCCATCTAC”, the binding signal was 1.1 RPM ratio (pull-down/input).
With “GATGATTGTTCTCCCAGCTGATGAATTATTAACATCGAGTAAACAAATTTTCCTAATCTTTCTGTTCAAGCGCCATCTAC”, the binding signal was 1.32 RPM ratio (pull-down/input).
In the case of “GATGATTGTTCTCCCAGCTGATGAATTTGCAGTTTCGAGTAAACAAATTTTCCTAATCTTTCTGTTCAAGCGCCATCTAC” it was 1.02 RPM ratio (pull-down/input); in that of “GATGATTGTTCTCCCAGCTGATGAATTGGTCAGGTCGAGTAAACAAATTTTCCTAATCTTTCTGTTCAAGCGCCATCTAC”, 0.794 RPM ratio (pull-down/input).
